Many of the other results were omitted from the sample, so hits are more common in it than they were.
KDM5B inhibitor: Primary screen for KDM5B Histone Demethylases FDH-coupled qHTS. Lysine-specific demethylase 5B (Homo sapiens), Q9UGL1. KDM5B demethylase, FDH-coupled NADH fluorescence (FDH is formaldehyde dehydrogenase). actives 2.6% (n = 220,000). Potency, µM (titrated, usually from 57.7 µM), usual class: inhibitors; active = well fitted inhibition curve with a large enough effect; note: 0% is about no effect; nearly all actives have a fitted effect of over 70% in size
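Inhibition is measured as reduced NADH fluorescence generation from FDH coupling to formaldehyde release. Truncated KDM5BΔAP at 200 nM final acts on H3K4me3 peptide (12.5 µM in substrate mix) in pH 7.5 HEPES buffer with Tween-20, 30 min, room temperature.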
* hit, by the source's call; i = inactive. Potency is the fitted concentration of half-maximal effect.

SMILES	KDM5B inhibitor
O=C(c1ccccc1)N1C[C@@H]2C[C@H](C1)c1ccc(-c3cccc(C(F)(F)F)c3)c(=O)n1C2	25µM*
Cc1nc(-c2ccc(C(F)(F)F)cc2)cc([C@H]2CN3CC[C@H]2C[C@@H]3CNC(=O)c2ccccc2C(=O)O)n1	i
Nc1nc(CN2CCN(C(=O)COc3cccc(F)c3)CC2)nc2ccccc12	i
CC[C@H]1CN2CC[C@H]1C[C@@H]2CNC(=O)Nc1ccccc1	i
O=C(Nc1ccc([N+](=O)[O-])c(C(F)(F)F)c1)C12CC3CC(CC(C3)C1)C2	i
CCOc1ccc(CNCCc2ccccc2)cc1	i
O=c1c(-c2cccs2)ccc2n1C[C@H]1C[C@@H]2CN(Cc2cc3ccccc3o2)C1	32µM*
COc1cccc(CC(=O)N2CCN(CCC(=O)NC(N)=O)CC2)c1	i
Cn1nc(CN2CCOCC(CO)C2)c2c(Cl)cccc21 (configuration not stated)	i
CCOc1cc(CNC2CN3CCC2CC3)ccc1OCc1ccccc1Cl (configuration not stated)	i
COc1ccccc1-c1cc([C@H]2CN3CC[C@H]2C[C@@H]3CNC(=O)N2CCOCC2)n(C)n1	i
CCC(CC)c1cc([C@H]2CN3CC[C@H]2C[C@@H]3COC(=O)Nc2ccccc2)nc(-c2ccncc2)n1	i
COc1ccc(-c2nc(CN3C(=O)CN=C(c4ccccc4)c4ccccc43)c(C)o2)cc1	i
COc1ccc(-c2cc([C@H]3CN4CC[C@H]3C[C@@H]4CNC(=O)N3CCOCC3)nc(C)n2)cc1OC	22µM*
CC(C)NC(=O)N1CC[C@@H](CC(=O)O)[C@@H](CCN2C[C@@H]3C[C@H](C2)c2cccc(=O)n2C3)C1	i
O=C(NC[C@H]1C[C@@H]2CCN1C[C@@H]2CN1CCC(Cc2ccccc2)CC1)Nc1ccsc1	i
O=c1c2ccccc2nc(/C=C/c2cccc3ccccc23)n1-c1ccc(Cl)cc1	i
Cc1cc(NC(=O)c2cccn(Cc3ccccc3)c2=O)no1	i
CC1OC(OC2CCC3(C=O)[C@H]4CCC5(C)C(C6=CC(=O)OC6)CCC5(O)[C@@H]4CCC3(O)C2)CC(O)C1O (some centres not stated)	i
COc1ccc(-c2ccc(=O)n3c2[C@@H]2C[C@@H](CN(C(=O)CSC)C2)C3)cc1	i
CCCCc1cn(C[C@H]2C[C@@H]3CCN2C[C@@H]3C(=O)NC2CCCCC2)nn1	i
CNC(C)c1cccc(Cl)c1 (configuration not stated)	i
O=[N+]([O-])c1ccnc(N2CC3CCC(C2)N3CC(F)(F)F)c1	i
Cn1c(O)c(C=Nc2cccc(C(F)(F)F)c2)c(=O)n(C)c1=O	i
N#CC1(c2ccccc2)CCN(C(=O)c2cccc(-n3cnnc3)c2)CC1	i
SMILES	KDM5B inhibitor
O=C(C1CCCCC1)N1C[C@@H]2C[C@H](C1)c1c(-c3cncnc3)ccc(=O)n1C2	i
CC(C)c1nccc(CN2CCCC3(CNC(=O)O3)C2)n1 (configuration not stated)	i
CN(C[C@H]1CN2CC[C@H]1C[C@@H]2CNS(=O)(=O)c1cccs1)c1ccccc1	i
O=C(c1ccccc1)N1C[C@@H]2C[C@H](C1)c1ccc(C3CCCCC3)c(=O)n1C2	40µM*
Cc1ccccc1-c1ccc2n(c1=O)C[C@H]1C[C@@H]2CN(C(=O)c2ccc(F)cc2)C1	35µM*
COc1cc2c(cc1OCc1ccccc1)NC(=O)C21CCN(c2nc(C)cnc2C)CC1	28µM*
CCC(CC)c1cc([C@H]2CN3CC[C@H]2C[C@@H]3CNC(=O)COc2ccccc2)nc(-c2ccncc2)n1	25µM*
O=C(O)COCC(=O)N1C[C@@H]2C[C@H](C1)c1ccc(-c3cccc(C(F)(F)F)c3)c(=O)n1C2	32µM*
O=C(Nc1ccc2c(c1)OCO2)c1cccn(Cc2ccc(F)cc2)c1=O	i
Cc1nc(-c2ccccc2)cc([C@H]2CN3CC[C@H]2C[C@@H]3CNC(=O)c2cccs2)n1	i
O=C(Nc1ccc(=O)n2c1[C@@H]1C[C@@H](CN(S(=O)(=O)c3ccccc3)C1)C2)c1ccccc1	i
COC(=O)c1ccc(NC(=O)c2cccn(Cc3ccccc3C)c2=O)cc1	i
CN1c2cccnc2CN(C2COC2)CC[C@H]1CO	i
O=C(O)CCC(=O)N1C[C@@H]2C[C@H](C1)c1ccc(-c3ccc(Cl)cc3)c(=O)n1C2	35µM*
C=CCOc1ccc(CNCCc2c[nH]c3ccccc23)cc1	i
CCC(CC)c1cc([C@H]2CN3CC[C@H]2C[C@@H]3CNC(=O)Cc2cccs2)nc(-c2ccncc2)n1	i
COCC(=O)NC[C@H]1C[C@@H]2CCN1C[C@@H]2c1cc(-c2ccccc2)nc(C)n1	i
O=S(=O)(c1cccs1)N1C[C@@H](c2ccc(F)cc2)[C@@H]2[C@H]1C1CCN2CC1	i
O=C(Cc1ccccc1F)N1CCN(C2CCN(Cc3cccnc3)C2=O)CC1 (configuration not stated)	i
